{
  "source": "PubChem BioAssay (Tox21)",
  "note": "Several values for one entry are separate records, joined by “and”; a condition that tells them apart may be missing. Identical values can stand only once. Records with an inconclusive call do not appear. A call without a number means that no potency is given here. Activity calls are given as the source filed them. Calls come from the whole dose curve; as a rule, active = well fitted activation curve with a large enough effect in the repeat runs; inconclusive = weak or mixed curves; inactive = flat fitted curve, though single readings scatter. Potency is the fitted concentration of half-maximal effect.",
  "data": [
    {"experiment": "A CellTox Green Cytotoxicity Assay to monitor cytotoxicity in HepG2 cells - 32 hour (AID 1224883); note: nearly all actives have a fitted effect of over 50% in size", "conditions": "CellTox Green fluorescence; series mostly up to 76.8 µM; cytotoxicity increase: at the top concentration", "text": "National Center for Advancing Translational Sciences [NCATS]\nNIH Chemical Genomics Center [NCGC]\nU.S. Environmental Protection Agency [EPA]\nNational Institutes of Environmental Health Sciences [NIEHS]\nNational Toxicology Program [NTP]\nCell-based models are critical for drug discovery. Determining the natural cytotoxic effects resulting from test compounds is an essential research activity. A CellTox Green Cytotoxicity Assay to monitor cytotoxicity in real time of continues cell culture during 40 hours of the compound treatment was used to screen Tox21 10K library compounds in HepG2 cells. CellTox Green Cytotoxicity Assay is a nonlytic, homogeneous, biofluorescent method to measure cytotoxicity in cell culture after experimental manipulation. The assay system uses a proprietary asymmetric cyanine dye that is excluded from viable cells but preferentially stains the dead cell's DNA. […] Viable cells produce no appreciable increases in fluorescence. Therefore, the fluorescence signal produced by the binding interaction with dead cell DNA is proportional to cytotoxicity.\nThe mixture of HepG2 cell suspension and reagents were dispensed at 600cells/6 ul/well in 1536-well tissue culture treated black solid bottom plates using a Multidrop dispenser. After the assay plates were incubated at a 37 C/5% CO2 incubator for 5 hours, 23 nL of compounds dissolved in DMSO, positive and negative controls was transferred to the assay plate by a pintool work station. The plates were incubated at 37 C for 40 hours. The fluorescence intensity were measured at 0h, 8h, 16h, 24h, 32h and 40h time points using ViewLux plate reader during compound treatment.", "values": [
      {"smiles": "O=C(NCC1CCCCN1)c1cc(OCC(F)(F)F)ccc1OCC(F)(F)F", "note": "(stereo not given)", "Potency": "inactive"},
      {"smiles": "O=C(O)Cc1c[nH]c2ccccc12", "Potency": "inactive"},
      {"smiles": "NC(N)=S", "Potency": "inactive"},
      {"smiles": "O=c1n(CCCN2CCN(c3cccc(Cl)c3)CC2)nc2ccccn12", "Potency": "inactive"},
      {"smiles": "CC(=O)OC[C@H]1O[C@@](COC(C)=O)(O[C@H]2O[C@H](COC(C)=O)[C@@H](OC(C)=O)[C@H](OC(C)=O)[C@H]2OC(C)=O)[C@@H](OC(C)=O)[C@@H]1OC(C)=O", "Potency": "inactive"},
      {"smiles": "CC/C(C)=N/O", "Potency": "inactive"},
      {"smiles": "NC1CCCCC1N", "note": "(stereo not given)", "Potency": "inactive"},
      {"smiles": "Cc1ncc(CO)c(CO)c1O", "Potency": "inactive"},
      {"smiles": "C1CCCNCC1", "Potency": "inactive"},
      {"smiles": "Nc1cccc(C(F)(F)F)c1", "Potency": "inactive"},
      {"smiles": "CCCCCCCCO", "Potency": "inactive"},
      {"smiles": "C[n+]1ccn(CCO)c1", "cytotoxicity increase": "-0.0611% (inactive)"},
      {"smiles": "COCN(COC)c1nc(N(COC)COC)nc(N(COC)COC)n1", "Potency": "inactive"},
      {"smiles": "CCCOC(=O)NCCCN(C)C", "Potency": "inactive"},
      {"smiles": "COc1cc(NC(=O)CC(C)=O)c(OC)cc1Cl", "Potency": "inactive"},
      {"smiles": "Cc1ccc(C(C)C)cc1", "Potency": "inactive"},
      {"smiles": "CCCOCC(C)O", "note": "(stereo not given)", "Potency": "inactive"},
      {"smiles": "CCCCCCCCCCCC(=O)N(C)CC(=O)O", "cytotoxicity increase": "2.96% [at 6.97 µM] (inactive)"},
      {"smiles": "O=C(c1ccccc1)c1ccc(O)c(O)c1O", "Potency": "inactive"},
      {"smiles": "Cc1nnc(NS(=O)(=O)c2ccc(N)cc2)s1", "Potency": "inactive"},
      {"smiles": "O=[N+]([O-])c1cc(C(F)(F)F)ccc1Cl", "Potency": "inactive"},
      {"smiles": "CC(=O)c1nccs1", "Potency": "inactive"},
      {"smiles": "NC(=O)NC(N)=O", "Potency": "inactive"},
      {"smiles": "Clc1cccc(Cl)c1NC1=NCCN1", "Potency": "inactive"},
      {"smiles": "O=C1CCCCCCCCCCC1", "Potency": "inactive"},
      {"smiles": "CC(=O)OC/C=C(\\C)CCC=C(C)C", "Potency": "inactive"},
      {"smiles": "CC(=O)Nc1ccc(CC(=O)O)cc1", "Potency": "inactive"},
      {"smiles": "COc1ccc([C@@H]2CC(=O)c3c(O)cc(O[C@@H]4O[C@H](CO[C@@H]5O[C@@H](C)[C@H](O)[C@@H](O)[C@H]5O)[C@@H](O)[C@H](O)[C@H]4O)cc3O2)cc1OC", "Potency": "inactive"},
      {"smiles": "O=C1OC(=O)c2c(Cl)c(Cl)c(Cl)c(Cl)c21", "Potency": "inactive"},
      {"smiles": "CCOC(=O)c1ccc(O)cc1", "Potency": "inactive"},
      {"smiles": "Cc1ccccc1Cl", "Potency": "inactive"},
      {"smiles": "Cc1cc(CC(=O)O)n(C)c1C(=O)c1ccc(Cl)cc1", "Potency": "inactive"},
      {"smiles": "OC1CCCCC1", "Potency": "inactive"},
      {"smiles": "C=C(C)CC(C)(C)C", "Potency": "inactive"},
      {"smiles": "N#CCC(=O)O", "Potency": "inactive"},
      {"smiles": "Nc1nc(N)c2nc(-c3ccccc3)c(N)nc2n1", "Potency": "49.5 µM (active) and 49 µM (active)"},
      {"smiles": "CCN(CC)CCNC(=O)c1ccc(N)cc1", "Potency": "inactive"},
      {"smiles": "CCCCCC(C)=O", "cytotoxicity increase": "-5.24% (inactive)"},
      {"smiles": "Cc1ccccc1C=O", "Potency": "inactive"},
      {"smiles": "CN=C(NC#N)NCCSCc1nc[nH]c1C", "cytotoxicity increase": "5.89% (inactive)"}
    ]}
  ]
}
